F508del corr = CFTR F508del correction in bronchial cells | activity (quench increase), % at 7.58 µM | 0.36% of 350,000 active | CFBE cells, YFP halide quenching; stimulated with forskolin plus potentiator P3; % fluorescence drop versus neutral controls;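 active = mean added fluorescence quench of at least 8% versus neutral control, with both replicates also reaching 8%; inconclusive = only one of the mean or replicate conditions met; inactive = mean below 8% and not both replicates reaching 8%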;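 also: cells transiently co-express mutant CFTR-F508del with the halide-sensitive YFP; corrector assay measuring rescue of mutant channel to the surface after 24 h compound exposure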
697 NFkB inh = lowers PMA/ionomycin-induced NF-kB signal in 697 B cells | 0.33% of 330,000 active | inhibition, % at 4 µM | 697 B-cell NF-kB luciferase reporter, 16 h; in the data active = inhibition above about 35%
Jurkat NFkB inh = inhibitors of the PMA/ionomycin-induced NF-kB reporter in Jurkat cells; PMA/ionomycin-induced NF-kB luciferase reporter, luminescence; inhibition, % at 4 µM; 0.53% of 330,000 active; in the data active = inhibition above about 50%
HIF act = HIF pathway transcriptional activation. U2OS HRE-luciferase reporter, luminescence; normalized: DMSO 0%, desferrioxamine 100%. activation, % at 7.5 µM (by protocol). 0.32% of 300,000 active;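 active = mean activation of at least 10% of the iron chelator positive control signal, with at least half of replicates also reaching 10%; inconclusive = mean and replicate majority disagree about reaching 10%; inactive = mean and most replicates under 10%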
Jurkat NFkB conf = inhibitors of the PMA/ionomycin-induced NF-kB reporter in Jurkat cells, retest; shares compounds with Jurkat NFkB inh; Jurkat NF-kB luciferase, 16 h; inhibition, % at 4 µM; 27% of 2,700 active; AID 435020;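 active = inhibition reaching about 45% at 4 µM in either replicate, limit read from the data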;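 also: plate controls were PMA/ionomycin stimulated DMSO wells for no effect and unstimulated DMSO wells for full effect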
The depositor's hits bear a star; ? = inconclusive; nt = not tested or not shown. Hits are enriched below; roughly 0.93% of the tested compounds scored in any of these assays.

SMILES	F508del corr	697 NFkB inh	Jurkat NFkB inh	HIF act	Jurkat NFkB conf
C/C(=N\NC(=O)c1ccncc1)c1ccc(N2CCOCC2)cc1	-1.4	0.2	-0.3	nt	nt
COc1ccc2c3c([nH]c2c1)[C@@H](CO)N(C(=O)c1ccc(F)cc1)CC31CN(C)C1	-0.9	nt	nt	nt	nt
Cc1ccc(/C=N/NC(=O)c2c(C)nc3ccc(Br)cn23)cc1	-0.1	9.7	50.5*	4.3	52.7*
Cc1noc(C)c1S(=O)(=O)N(C)C[C@@H]1Oc2ccc(NC(=O)Nc3ccccc3)cc2CC(=O)N([C@@H](C)CO)C[C@@H]1C	-0.8	nt	nt	nt	nt
CCCN1C[C@H](C)[C@H](OC)CN(C)C(=O)c2ccc(NC(=O)c3cccc(OC)c3)cc2OC[C@@H]1C	0.5	nt	nt	nt	nt
O=C(CN1C(=O)NC2(CCOc3ccccc32)C1=O)NCCc1ccccc1 (stereo not drawn)	1.6	-1.0	63.7*	nt	13.6
O=C(Nc1ccc(C(=O)N2CCCC2)cc1)C1CCCC1	4.6	nt	nt	nt	nt
O=C(CCN1C(=O)/C(=C/c2ccc(F)cc2)SC1=S)NNC(=O)c1ccncc1	-0.2	9.7	11.1	0.0	nt
Cc1cccc(Nc2nc(N)nc(CCl)n2)c1C	-6.8	33.8	87.6*	-0.4	23.8
CCc1ccc(N2C(=O)C(Cl)=C(Nc3ccc(C(=O)N4CCCC4)cc3)C2=O)cc1	nt	-117.2	82.5*	nt	87.8*
O=C(NCc1ccccc1)c1c(Cl)nc(Cl)c(Cl)c1Cl	4.5	5.9	50.8*	1.0	12.9
CO[C@@H]1CN(C)C(=O)c2cc(NC(=O)c3ccccc3)ccc2OC[C@H](C)N(C(C)=O)C[C@@H]1C	1.1	nt	nt	nt	nt
COC(=O)c1ccccc1NC(=O)CSc1nc(C)cc(C)n1	1.4	-2.5	13.0	0.0	nt
Cc1ccc(-n2nnnc2-c2cnc3ccc(Cl)cc3c2-c2ccccc2)cc1	nt	-7.4	58.6*	0.1	21.9
CCN(CC)c1ccc(-c2nn3c(-c4ccccc4OC)nnc3s2)cc1	nt	-119.2	78.9*	0.7	63.8*
CC(C)(C)C(=O)Nc1nc(-c2ccccc2)ns1	nt	-228.2	-104.0	1.1	nt
CCS(=O)(=O)N[C@H]1CC[C@H](CC(=O)Nc2ccc(-c3ccccc3)cc2)O[C@@H]1CO	-1.9	nt	nt	nt	nt
COC(=O)c1ccc(NC(=S)Nc2ccccn2)cc1	nt	-132.8	-163.6	2.8	-69.4
C[C@@H]1CN([C@H](C)CO)C(=O)c2cc(NC(=O)CCC(F)(F)F)ccc2O[C@@H](C)CCCCO[C@@H]1CN(C)Cc1ccccc1	1.5	nt	nt	nt	nt
CO[C@H]1CN(C)C(=O)c2ccc(NS(=O)(=O)c3ccccc3C)cc2OC[C@H](C)NC[C@@H]1C	0.6	nt	nt	nt	nt
COC(=O)c1c(-c2ccc(SC)cc2)sc2ccc(OC)cc12	0.1	-165.8	-153.3	nt	-90.4
O=C(CN(C1CCCCC1)S(=O)(=O)c1ccccc1)NCC1CCCO1 (stereo not drawn)	-1.0	4.3	12.2	-10.6	nt
O=C(NCc1cccnc1)c1ccc(COc2ccccc2Cl)o1	3.4	-7.0	56.1*	-0.2	7.6
CCCNC(=O)c1cc2c(c(-c3cccc(-c4cccc(OC)c4)c3)n1)[C@H](CCO)N([S@@](=O)C(C)(C)C)C2	1.5	nt	nt	nt	nt
C[C@@H]1CN([C@@H](C)CO)C(=O)Cc2cc(NC(=O)CCCN(C)C)ccc2O[C@H]1CN(C)C(=O)Nc1ccccc1	-1.4	nt	nt	nt	nt
SMILES	F508del corr	697 NFkB inh	Jurkat NFkB inh	HIF act	Jurkat NFkB conf
O=C(N[C@H]1C=C[C@H](CC(=O)N2CCc3ccccc3C2)O[C@@H]1CO)C1CCOCC1	0.9	nt	nt	nt	nt
CCC1CCCCN1C(=O)c1cc(COc2ccc3ncccc3c2)on1 (stereo not drawn)	-0.2	-31.0	57.8*	0.7	60.0*
C[C@@H]1CN([C@@H](C)CO)C(=O)Cc2cc(NC(=O)C3CC3)ccc2O[C@H]1CN(C)S(=O)(=O)c1cccs1	-5.5	nt	nt	nt	nt
CCCN1C[C@H](C)[C@H](OC)CN(C)C(=O)c2ccc(NC(=O)C3CCOCC3)cc2OC[C@@H]1C	1.8	nt	nt	nt	nt
CC1=C(C#N)C(c2cn(-c3ccccc3)nc2-c2cccs2)C(C#N)=C(C)N1	nt	-29.8	53.5*	-0.2	-7.9
COc1cc(C(=O)N/N=C/c2cc([N+](=O)[O-])cs2)cc(OC)c1OC	nt	-17.1	67.4*	-0.5	42.3
CN1/C(=C/C=C(/C#N)C(N)=O)C(C)(C)c2ccccc21	nt	-85.7	61.2*	0.8	10.3
O=C(NCCC1CCCCN1S(=O)(=O)c1ccc(F)cc1)C(=O)NCc1ccncc1 (stereo not drawn)	0.3	22.9	12.3	-0.3	nt
CCOC(=O)/C=C/c1ccc2oc3ccccc3c(=O)c2c1	0.1	-228.5	-164.8	3.8	-92.1
CO[C@@H]1CN(C)C(=O)c2ccc(NC(=O)c3cccc(Oc4ccccc4)c3)cc2OC[C@H](C)NC[C@H]1C	-0.2	nt	nt	nt	nt
C[C@H]1CN([C@@H](C)CO)C(=O)c2c(c3ccccc3n2C)-c2ccccc2CO[C@@H]1CN(C)Cc1ccccc1C(F)(F)F	-2.8	nt	nt	nt	nt
COc1ccc2c3c(n(C)c2c1)[C@@H](CO)N(C(=O)Cc1ccccn1)CC31CN(Cc2ccccn2)C1	4.1	nt	nt	nt	nt
COc1ccc(Cl)cc1C(Nc1cccnc1)c1ccc2cccnc2c1O (stereo not drawn)	1.7	-58.0	5.6	8.4	nt
COc1ccc(S(=O)(=O)N2CC[C@H]3[C@H](CO)Nc4ccc(-c5cccc(C#N)c5)cc4[C@H]32)cc1	2.3	nt	nt	nt	nt
COC(=O)C[C@H]1CC[C@H]2[C@H](COc3ccc(NC(=O)c4cccc(F)c4)cc3C(=O)N2C)O1	1.4	nt	nt	nt	nt
CCOC(=O)c1c(-c2ccccc2)oc2ccc(OCC(O)CNCCN(C)C)cc12 (stereo not drawn)	-1.0	6.5	56.0*	-21.6	13.3
COc1ccc2c3c(n(C)c2c1)[C@H](CO)NCC31CN(C(=O)Nc2ccc3c(c2)OCO3)C1	4.1	nt	nt	nt	nt
Fc1ccccc1/C=N/NC(=S)Nc1ccc(Cl)cc1Cl	11.9*	-29.0	53.3*	-0.7	-79.3
COc1cc2c(cc1OC)C(COc1ccc([N+](=O)[O-])cc1)N(C(C)=O)CC2 (stereo not drawn)	-1.5	-42.1	67.9*	-1.0	23.6
CN(C)S(=O)(=O)c1cccc(C(=O)Nc2ccc3c(c2)CCC3)c1	0.1	-216.4	-161.9	2.6	-143.2
Nc1cccc2nc3ccccc3cc12	nt	24.1	62.4*	-0.1	-3.9
COc1cccc(NC(=O)c2cc(=O)c3ccccc3o2)c1	-0.8	-12.5	-31.8	3.5	nt
O=C(C[C@H]1C=C[C@@H](NC(=O)C2CCOCC2)[C@H](CO)O1)NCc1ccccc1Cl	0.9	nt	nt	nt	nt
COc1cccc(S(=O)(=O)N2CC3(CN[C@@H](CO)c4[nH]c5cc(OC)ccc5c43)C2)c1	1.8	nt	nt	nt	nt
COc1cc(OC)cc(C(=O)NC(c2ccccc2)c2ccccc2)c1	-1.5	1.2	2.2	0.0	nt
O=C(N/N=C/c1ccccn1)c1cc(-c2ccc(Br)cc2)nc2ccccc12	-12.4	-62.6	54.3*	9.1	18.6
COc1ccccc1-n1cnc2cc(NCc3cccs3)ccc21	nt	-83.1	51.5*	2.6	19.1
COc1ccc2c3c(n(C)c2c1)[C@@H](CO)N(Cc1ccccc1F)CC31CCN(C(=O)C2CCC2)CC1	1.1	nt	nt	nt	nt
Cc1ccc(C(=O)NNc2ncnc3c2cnn3C)cc1	-1.1	-5.8	4.6	0.3	nt
O=C(NCC[C@H]1CC[C@H](NC(=O)c2cccnc2)[C@@H](CO)O1)Nc1ccc(C(F)(F)F)cc1	0.0	nt	nt	nt	nt

High-throughput results from PubChem BioAssay.
